Source: the supplement of paper PMC3334620
Whole data set: some 33,000 sequences, median “E-score (-0.5 to 0.5)” near -0.056, cut for the highest 2% near 0.38. The full list was thinned out, with the highest values kept by preference.

Biological target: Stb4 (UniProt P50104)
Test: PBM E-score (8-mer binding enrichment) (E-score (-0.5 to 0.5)); higher = stronger / more preferred TF binding
Conditions: protein concentration: 200 nM; construct: GST-DNA-binding domain
Method: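 Universal 'all 10-mer' protein binding microarrays (Agilent AMADID 015681) probed with GST-tagged S. cerevisiae TFs (full-length or DBD) made by in vitro transcription/translation (PURExpress), about 100-200 nM. Bound TF was detected with fluorescent anti-GST. Each ungapped 8-mer (which stands for itself and its reverse complement) is scored by the PBM enrichment score (E-score), a modified Wilcoxon-Mann-Whitney statistic from -0.5 to +0.5, computed with the Universal PBM Analysis Suite. Scale: above 0.35 generally sequence-specific binding.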

Sequence of UniProt P50104 (P50104 whole entry): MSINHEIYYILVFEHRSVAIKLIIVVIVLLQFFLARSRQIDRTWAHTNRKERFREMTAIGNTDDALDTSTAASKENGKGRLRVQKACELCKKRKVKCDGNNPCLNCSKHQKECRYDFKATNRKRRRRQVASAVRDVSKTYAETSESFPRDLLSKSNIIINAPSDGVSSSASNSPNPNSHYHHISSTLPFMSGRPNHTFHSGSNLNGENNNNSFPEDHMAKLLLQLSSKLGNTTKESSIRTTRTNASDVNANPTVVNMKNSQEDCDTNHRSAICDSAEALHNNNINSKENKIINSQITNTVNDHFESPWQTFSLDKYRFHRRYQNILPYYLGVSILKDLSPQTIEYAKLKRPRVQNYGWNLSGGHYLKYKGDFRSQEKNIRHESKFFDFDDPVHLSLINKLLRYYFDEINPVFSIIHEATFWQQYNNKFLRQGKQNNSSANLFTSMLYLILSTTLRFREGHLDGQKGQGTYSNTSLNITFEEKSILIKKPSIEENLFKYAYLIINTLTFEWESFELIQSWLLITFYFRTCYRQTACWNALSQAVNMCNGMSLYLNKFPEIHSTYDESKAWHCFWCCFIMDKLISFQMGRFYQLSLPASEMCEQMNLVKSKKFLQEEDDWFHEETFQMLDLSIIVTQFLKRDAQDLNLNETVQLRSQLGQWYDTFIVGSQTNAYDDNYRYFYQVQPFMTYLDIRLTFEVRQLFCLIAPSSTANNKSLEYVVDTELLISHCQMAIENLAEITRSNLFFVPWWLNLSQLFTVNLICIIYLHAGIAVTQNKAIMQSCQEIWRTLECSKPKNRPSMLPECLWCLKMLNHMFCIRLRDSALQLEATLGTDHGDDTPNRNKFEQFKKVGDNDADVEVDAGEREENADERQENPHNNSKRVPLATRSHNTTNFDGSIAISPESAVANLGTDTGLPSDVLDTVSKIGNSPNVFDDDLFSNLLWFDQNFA

| Sequence | PBM E-score |
| --- | --- |
| ACCGGAAT | 0.294 |
| CGCGCCTA | 0.0819 |
| AATCGGAG | 0.277 |
| ACTCCAAA | -0.0951 |
| CGGTGGCC | 0.114 |
| GCCTACGC | -0.306 |
| ACGTTCCT | -0.168 |
| GTCCGAAA | 0.337 |
| GGGCCCGA | 0.278 |
| CACTCGGA | 0.422 |
| ACTATCCC | -0.044 |
| AGGACCGC | -0.0222 |
| GCGGTGCA | -0.283 |
| CGTCTGAG | -0.171 |
| ATTCGGGC | 0.301 |
| AATTTCGA | -0.152 |
| CCTCGAAA | -0.27 |
| GGCAGTGA | 0.0105 |
| CCCGAACA | 0.393 |
| AACTTCCT | -0.0245 |
| CCCGGGTC | 0.32 |
| CACCCTAA | -0.201 |
| ATAGCCGA | 0.442 |
| CCGGGCCG | 0.382 |
| GCACGGCA | 0.109 |
| CCGGCCCA | 0.17 |

| Sequence | PBM E-score |
| --- | --- |
| ACGCCAGG | -0.0466 |
| CCTTCTTA | -0.143 |
| CAATCCGA | 0.403 |
| AACCGAGG | 0.355 |
| CTTTCGAC | -0.172 |
| GAGCCGCA | 0.0237 |
| GCCCCGAA | 0.31 |
| AGTTCGGC | 0.357 |
| CCGTTCCC | 0.273 |
| TACTCGCA | -0.0584 |
| CCCGAGCC | 0.438 |
| AGAGTGCG | -0.164 |
| TACCGGAA | 0.394 |
| GTTACCGA | 0.366 |
| ACTTCCCG | 0.354 |
| CTCTGAAC | -0.174 |
| AACCGAGC | 0.418 |
| TAATCCCA | -0.0875 |
| TATCCGGA | 0.46 |
| ACTCCTTA | -0.0987 |
| AATCTCGT | -0.0273 |
| AGTCGGCC | 0.168 |
| ACACCGTG | 0.106 |
| GCGGGAAA | 0.306 |
| CCGGCCAA | 0.271 |
| AATGTCTG | 0.0612 |

| Sequence | PBM E-score |
| --- | --- |
| ATACCCTG | -0.0928 |
| CGCTCGGC | 0.412 |
| CCGCGGAA | 0.352 |
| ATTTCCCA | -0.0128 |
| CCGGAACG | 0.424 |
| ACGATCAT | -0.174 |
| CGGATAAG | 0.41 |
| AGTTCGTG | -0.157 |
| CTCCTGGC | -0.113 |
| ATCGGAAC | 0.428 |
| GTAGCAAA | -0.0766 |
| AACTCCGA | 0.412 |
| CGCCGGAA | 0.392 |
| CATTCGGC | 0.409 |
| GGACTTCA | -0.0404 |
| CAGTCGGA | 0.316 |
| CTTCGGGA | 0.439 |
| GGTCGGTA | 0.223 |
| CCGGAAAA | 0.441 |
| CTCGGTAA | 0.431 |
| ACCGGAAC | 0.419 |
| ACTCCCGC | 0.234 |
| CACTCGTC | 0.0228 |
| AAGGCCTA | -0.225 |
| CCGAGCCG | 0.468 |
| CCATCGCA | -0.229 |

| Sequence | PBM E-score |
| --- | --- |
| CCCTCGTA | -0.114 |
| AGCTCCGG | 0.301 |
| GCGAGTAC | -0.0817 |
| CCGTTCCG | 0.431 |
| CAACTCAA | -0.0984 |
| GCCTCGCC | 0.0101 |
| CCCCGAGA | 0.326 |
| TAGTGAAA | -0.178 |
| AGGATAAA | -0.0635 |
| AAGTTCGC | -0.187 |
| ACATCCTG | -0.0816 |
| GTCATTTA | -0.171 |
| AGGTTCGA | -0.0841 |
| ACCTAAAG | -0.0577 |
| GACGGAAC | 0.317 |
| AAATCATT | -0.067 |
| CCCGGAGG | 0.206 |
| AACCGGAA | 0.377 |
| GCCGAGCC | 0.463 |
| GTTGCCGA | 0.458 |
| AAAACTTT | 0.0161 |
| AGCCGAGG | 0.437 |
| GCTGGCAC | -0.224 |
| TGACTCAA | -0.149 |
| AGTTTAAT | -0.111 |
| ATTTCGAG | -0.0811 |

| Sequence | PBM E-score |
| --- | --- |
| CCTCCGAA | 0.352 |
| GTACCCAA | -0.0334 |
| AGAGGGCA | -0.289 |
| ACTATCCG | 0.45 |
| CCCGCAGG | 0.115 |
| GGGCGGAA | 0.308 |
| CGTTACTA | -0.124 |
| AACTTCGG | 0.408 |
| GCGGGAGA | 0.227 |
| ATATTCGG | 0.399 |
| CCCGACGA | 0.34 |
| TCGAAAAA | -0.00854 |
| TCCGAACA | 0.447 |
| AGGTGCTC | -0.148 |
| ATTATCCG | 0.475 |
| ACCTCGCC | -0.0213 |
| GGGTCACA | -0.0305 |
| ACGAAGAA | -0.0766 |
| AAGATTTA | 0.0925 |
| ATCCGAAC | 0.475 |
| AGATTCCT | -0.216 |
| AGATCGGC | 0.189 |
| CCCTGTGC | -0.0934 |
| CTTAGAAC | -0.0637 |
| CGGATCTA | 0.391 |
| TCCGAAAA | 0.441 |

| Sequence | PBM E-score |
| --- | --- |
| TACTCGGA | 0.409 |
| GATCCGGC | 0.396 |
| AAGTTCCG | 0.434 |
| GTTCTGAA | -0.216 |
| GCCACGCC | -0.282 |
| ACTCGGTC | 0.204 |
| CCGTCGGC | 0.329 |
| ATTTCGGC | 0.371 |
| CCTCCGCG | 0.159 |
| AGCATCAA | -0.15 |
| AATCCGAC | 0.346 |
| ACTCTATC | -0.0391 |
| CGGATGAA | 0.433 |
| AGGATAGA | -0.107 |
| ATAGGATA | -0.00309 |
| ATACCCAA | -0.0395 |
| ACGAGGTA | -0.0352 |
| GAGACGCA | 0.0275 |
| CAATCCGC | 0.191 |
| TACGAGAA | -0.113 |
| GCTACCCC | -0.0436 |
| CATGCCGA | 0.353 |
| ACGTCGGC | 0.307 |
| CGTTAGCA | -0.0245 |
| CAGCTCGC | -0.13 |
| GCCGAAGA | 0.362 |

| Sequence | PBM E-score |
| --- | --- |
| GTACGCCA | -0.109 |
| GGTTCCAA | 0.196 |
| CATTCTCA | 0.0317 |
| ATCCCGAG | 0.439 |
| ACGGAAAA | 0.325 |
| CGATCGCC | 0.0955 |
| CCGGATAC | 0.409 |
| CAGCTTTA | -0.0389 |
| CCGAAAAA | 0.434 |
| TCGGGGCA | 0.226 |
| AGTAAGCG | -0.0174 |
| GCCGAAGC | 0.385 |
| GCGGAACC | 0.284 |
| ACAGTCAG | -0.0929 |
| CCTGTATC | 0.011 |
| CGGAATTA | 0.401 |
| ATTCCGGA | 0.405 |
| CAGGAAGG | -0.208 |
| ACGAGAAG | -0.264 |
| ATTCAACC | 0.00448 |
| ACCGAACA | 0.313 |
| TCTAGTAA | -0.126 |
| GAGGAGGC | -0.196 |
| CACGGATA | 0.385 |
| AAACTCGG | 0.419 |
| TAGATGCA | -0.222 |

| Sequence | PBM E-score |
| --- | --- |
| CAGCGGTC | -0.186 |
| ACCTTCCT | -0.342 |
| ATGCGAGC | -0.123 |
| ACGGATCC | 0.352 |
| CATAACCC | 0.051 |
| AGGATAAC | -0.159 |
| ATGGTTTA | 0.193 |
| CGGATACA | 0.433 |
| CACGAAGA | -0.255 |
| TCTCCAAA | -0.144 |
| TCTGACCA | -0.24 |
| ACCCGATA | 0.349 |
| ATTCTCGA | -0.194 |
| CCCTTGAG | -0.134 |
| GCTTGCGA | -0.104 |
| CGGTCGTA | 0.128 |
| ATTCTTTC | -0.0171 |
| TGCCGGCA | 0.296 |
| ATGGATAC | 0.0478 |
| ACTCCGTA | 0.0548 |
| ATCCGGCA | 0.38 |
| GCAAGTGA | -0.0836 |
| ACCCGATC | 0.333 |
| GGGCATGA | -0.248 |
| ACTACCCG | 0.401 |
| CACTGGTA | -0.276 |

| Sequence | PBM E-score |
| --- | --- |
| ACGAATCC | 0.009 |
| ACGGCCCG | 0.284 |
| ATCCGAAA | 0.48 |
| GCGAGTGA | -0.0567 |
| AGACGGGA | 0.174 |
| ACGGATCG | 0.315 |
| AGATACTG | -0.169 |
| CTCCGATC | 0.229 |
| AAGAAATA | -0.0625 |
| ACCCCGGA | 0.232 |
| ACCTCCCT | -0.111 |
| GCATCGGA | 0.359 |
| CATCCGCA | 0.314 |
| TTGGCAAA | -0.183 |
| CGGAAACA | 0.427 |
| GCAAGTAA | -0.0627 |
| GCGGCTAA | 0.287 |
| ACGAATCA | -0.0567 |
| GTATCGAA | -0.0419 |
